High-throughput results deposited in PubChem BioAssay by Center for Chemical Genomics, University of Michigan.
Sampled rows, rich in hits. Any-hit rate of the full collection: about 0.86%.
HIV TAR-Tat: HIV-1 TAR-Tat binding disruption. HIV-1 TAR RNA, Tat peptide displacement FRET; hits give high values. z-score (concentration not given with the values). hit rate 0.6% among 100,000; active means z-score of 3 or more in at least 2 runs
CDC25B-CDK2 inh: human CDC25B-CDK2/CyclinA binding inhibition; z-score (test concentration not listed); P30305+P24941; hit rate 0.72% among 94,000; HTRF CDC25B-CDK2/CyclinA binding, anti-His/anti-Flag; hits give high values; in the data active means z-score above about 3.2
Each line names hits and unclear results; the compound was inactive in the other large screens.

COc1cc(C2CC(=O)N3CN(c4ccc(C)c(C)c4)CSC3=C2C#N)ccc1O (configuration not stated)	none
CNC[C@H](O)c1ccc(O)c(O)c1	none (no result: HIV TAR-Tat)
O=C(O)c1cc(=O)c2ccccc2[nH]1	none
O=C(O)CSCC(=O)Nc1nc(SCc2ccc(Cl)cc2)n[nH]1	CDC25B-CDK2 inh 6.97 (no result: HIV TAR-Tat)
Cc1cc(C)cc(C(C(=O)NC2CCCCC2)N(C(=O)c2cnccn2)c2cccs2)c1 (configuration not stated)	none
CCOC(=O)c1c(NC(=O)N2CCn3c(C)ccc3C2CC)sc2c1CCCC2 (configuration not stated)	none
COc1cccc(-c2nc3c(c(=O)[nH]2)Cc2cc(Cl)ccc2O3)c1O	HIV TAR-Tat 4.89
Fc1ccc(N2COc3cc4c(cc3C2)OCO4)cc1Cl	CDC25B-CDK2 inh 8.6 (no result: HIV TAR-Tat)
CCN(Cc1cc(=O)n2c(C)csc2n1)c1ccccc1	HIV TAR-Tat 5.1 (no result: CDC25B-CDK2 inh)
CC1(C)CC(=O)C2=C(C1)N1C(=C(C#N)C2c2ccccc2F)N=C(N)c2ccccc21 (configuration not stated)	none
N#CC1=C2SCN(c3ccc(F)cc3)CN2C(=O)CC1c1cccs1 (configuration not stated)	CDC25B-CDK2 inh 5.95
O=c1[nH]c(-c2ccccc2O)nc2c1Cc1cc(Cl)ccc1O2	none
CCCCNC(=O)C1CCC(Cn2c(=O)c3sccc3n(C)c2=O)CC1 (configuration not stated)	none (no result: CDC25B-CDK2 inh)
CNC(=O)c1c(NC(=O)c2ccc(S(=O)(=O)N3CCc4ccccc43)cc2)sc2c1CCC2	none (no result: CDC25B-CDK2 inh)
CS(=O)(=O)N1CCc2cc(C(=O)NCc3ccco3)ccc21	HIV TAR-Tat 14.5
CCOC(=O)c1noc2nc(C)nc(Nc3ccc(OC)c(OC)c3)c12	none (no result: CDC25B-CDK2 inh)
CCOC(=O)CCCn1ncn2c(cc3sc(CC)cc32)c1=O	none
COc1cccc(N2C(=O)c3cccnc3C2Nc2ccccc2Cl)c1 (configuration not stated)	none (no result: CDC25B-CDK2 inh)
Cn1cnc2cccc(F)c2c1=N	none (no result: HIV TAR-Tat)
Cc1cccc(-c2nc3nc(C)cc(Nc4ccccc4)n3n2)c1	none
Cc1cccn2cc(CNC(=O)c3cccs3)nc12	none (no result: HIV TAR-Tat)
O=C1COc2cc(-c3c(N4CCCC4)c(=O)c3=O)ccc2N1	HIV TAR-Tat 11 (no result: CDC25B-CDK2 inh)
COc1ccc(N2CSC3=C(C#N)C(c4ccc(O)c(OC)c4)CC(=O)N3C2)cc1 (configuration not stated)	CDC25B-CDK2 inh 4
CCOC(=O)c1c(NC(C)=O)c2c3c(sc2n1CC(=O)NCc1ccco1)CCCC3	HIV TAR-Tat 14 (no result: CDC25B-CDK2 inh)
CCOc1ccc2[nH]cc(S(=O)(=O)c3ccc(C(C)C)cc3)c(=O)c2c1	none
COc1ccc(C2CC(=O)NC3=C2C(=O)CC(c2cc(OC)ccc2OC)C3)cc1 (configuration not stated)	none
CCOC(=O)NC(Nc1ccccc1C)(C(F)(F)F)C(F)(F)F	none (no result: HIV TAR-Tat)
O=C(/C=C/c1ccc(-c2ccc(Br)cc2)o1)Nc1cccc(C(F)(F)F)c1	none (no result: HIV TAR-Tat)
COc1cccc(-c2nc(=S)c3c([nH]2)Oc2c(cccc2OC)C3)c1O	HIV TAR-Tat 35.1
O=C(NCC1CCCO1)C1c2ccccc2C(=O)N(C2CCCC2)C1c1cccs1 (configuration not stated)	none (no result: CDC25B-CDK2 inh)
O=C(c1ccc2c(c1)C(=O)c1ccccc1-2)c1ccccc1Br	none (no result: HIV TAR-Tat)
